In the supplement of paper PMC7726561 one finds thermal melting temperature data, which are given here for 36 sequences.

Whole data set: some 1,400 sequences, median “thermal melting temperature (Tm) of peptide-HLA complex” near 60, cut for the lowest 2% near 45. The sample as a whole holds a higher share of the lowest values than the screen did.
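Note: lysates heated 10 min at 37–73 °C, complexes pulled down with pan-HLA I antibody, peptide signal by DIA-MS relative to 37 °C, Tm where half the complex is unfolded.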

In this assay the target is HLA-B*07:02. The assay can be described thus: thermal melting temperature (Tm) of peptide-HLA complex; higher = more thermostable pHLA complex. The settings on record: C1R-B*07:02.
Sequence RPAVIGDVL showed a thermal melting temperature of 59.3 °C.
Sequence RPVLWVGV showed a thermal melting temperature of 60.8 °C.
As for RPAQVSQPF, the figure is 60.2 °C; as for APSGGRLLSA, 60.1 °C; as for SPAFSTRVL, 60.3 °C.
The same measure for VPNQKRLTLL: 62.4 °C; for LPRTPSYSI: 62.1 °C; for GPRSSLRVL: 58.9 °C.
The same measure for SPLVSRLTLY: 41.1 °C; for VPQVKASAL: 59 °C; for FPIPAAEVDRL: 62.2 °C.
IVDSARSIL yielded a thermal melting temperature of 57.8 °C.
As for KPYPIAEVEQL, the figure is 42.7 °C; as for LPGLRDLVL, 61.7 °C; as for TPRSPPLGL, 62.3 °C.
On to RPIESPGGSVL, for which the thermal melting temperature is 45.3 °C.
As for MPKLRVLEL, the figure is 57.1 °C; as for RPAPLVQQL, 58.3 °C; as for LPAPKGPAL, 57.9 °C.
Take FPRSVVEFL: the thermal melting temperature came out at 62 °C.
SPGPSRPGL displayed a thermal melting temperature of 56.1 °C.
As for APRPDRLVNRL, the figure is 57.3 °C; as for DPMKARVVL, 49.3 °C; as for MPFPNIRSAEL, 58.2 °C.
As for LPWASTHSL, the figure is 58.1 °C; as for LPKDQGITL, 61.7 °C; as for SPAEPSVYATL, 62.8 °C.
The sequence APAGLPRETL showed a thermal melting temperature of 58.1 °C.
APAPRPSL came in with a thermal melting temperature of 58.1 °C.
As for IPRPEVQAL, the figure is 54.1 °C.
As for YIDEGRLVL, the figure is 51.6 °C.
SPDLVRVQL returned a thermal melting temperature of 60.7 °C.
As for SPYPGLRLI, the figure is 61.8 °C; as for NPRNFSDNQL, 53 °C; as for RPNGTKVAVL, 60.1 °C.
As for NPMVTGTSV, the figure is 56.3 °C.
